Out of some 360,000 compounds screened, about 650 (0.18%) were called active. No stated cut-off is given here; in the data, active means activation above about 30%; inactive means the rest. For the sample, actives were picked, then their nearest neighbours and some compounds at random.

Thyrotropin-releasing hormone receptor (Homo sapiens), sequence (P34981 whole entry, looked up): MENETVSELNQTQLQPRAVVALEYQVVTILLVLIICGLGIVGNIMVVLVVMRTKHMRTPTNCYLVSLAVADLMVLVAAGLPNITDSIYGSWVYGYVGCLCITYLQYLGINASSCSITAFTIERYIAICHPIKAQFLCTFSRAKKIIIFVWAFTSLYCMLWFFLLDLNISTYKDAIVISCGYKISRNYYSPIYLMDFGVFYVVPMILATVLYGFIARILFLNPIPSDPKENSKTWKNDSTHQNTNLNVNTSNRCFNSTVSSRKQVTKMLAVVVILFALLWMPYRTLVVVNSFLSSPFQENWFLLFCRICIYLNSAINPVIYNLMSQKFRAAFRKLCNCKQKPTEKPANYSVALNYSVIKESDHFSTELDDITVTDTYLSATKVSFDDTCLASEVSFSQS

The assay deals with Thyrotropin-releasing hormone receptor (Homo sapiens) (UniProt P34981). Briefly: qHTS for Small Molecule Agonists and Allosteric Enhancers of Human TRH Receptor: Primary Screen for Agonists. Further: 0% is about no effect. The settings on record: TRHR cells, calcium flux fluo-8, FDSS agonist mode; at 2 µM; hits give high values. The source says:
NIH Chemical Genomics Center [NCGC] NIH Molecular Libraries Probe Centers Network [MLPCN] MLPCN Grant: MH089816-01 Assay Submitter (PI): Marvin Gershengorn This project aims to identify small drug-like molecules that activate (agonists) the thyrotropin releasing hormone (TRH) receptor (TRHR) or enhance its TRH-stimulated activity (allosteric enhancers). TRHR, a drug-accessible cell surface receptor expressed in specific brain regions, and its ligand TRH have been implicated in several central nervous system disorders, including depression and anxiety. Small molecule TRHR agonists or allosteric enhancers that are metabolically stable and able to cross the blood-brain barrier might serve as probes to elucidate the roles of brain TRH receptors in animal models, and might be valuable as lead compounds for the development of drugs to treat patients with central nervous system disorders. Upon TRHR-Gq activation in TRHR cells, intracellular calcium is released from stores in the endoplasmic reticulum. […] This primary screen measures compound-induced activation of calcium release.
For the HTS assay freshly prepared cells are plated at a density of 2000/well in 3 ul of complete DMEM medium containing 10% serum in 1536-well plates and cultured over night at 37 C in a humidified incubator with 5% CO2. The next day, 2 ul of a no wash calcium dye (ABD Bioquest) was added to the cells and plates were incubated at room temperature for 1 hour. For the assay, assay plates were loaded into the FDSS kinetic plate reader. A 10 cycle (1 second/cycle) baseline measurement is taken and then the FDSS online 1536 pintool delivers 23 nl of compound library (as well as TRH controls) to the plate. The plate is measured for kinetically at 1 cycle/sec for 180 seconds and is considered to be the agonist portion of the assay (eg, compounds which activate a positive calcium response during this portion are flagged as potential agonists). Following the 180 second read, 1 ul of either an EC20 (positive modulation assay) is delivered by an onboard pipette head. Measurements are taken kinetically for an additional 180 seconds. TRHR FDSS Screening Protocol 1. Reagent, 3 uL 2000 cells/well 1536 TC treated Black plate in media containing 10% FCS 2. Time, 18 hours, 33.5C 5% CO2 (cells grown at 37C) 3. Reagent, 2 uL ABD fluo-8 Ca dye 4. Time, 30 min-1.5hrs hours, Room temp (6 plates/batch) 5. Detector, EX 480/EM 530C, FDSS 10 cycles baseline (1sec/cycle) 6. Compound, 23 nL of stock solution from library 7. Detector, EX 480/EM 530C, FDSS […] (1sec/cycle) Agonist mode 8. Compound, 1 ul EC20 of TRH made up in HEPES HBSS, 10 nM final 9. Detector, EX 480/EM 530C, FDSS 100 cycles (1sec/cycle) Potentiator mode
(qHTS replaces the single test concentration by a dilution series.)
As for `Cc1cc(S(=O)(=O)c2cc3ccc(O)c(C)c3oc2=O)ccc1F`, the activation is 44.2% (active). To `O=C(CNC(=O)c1ccc(Cl)c(C(F)(F)F)c1)OC(C(=O)Nc1cc(C(F)(F)F)ccc1Cl)c1ccccc1` (stereo not drawn) belongs 1.33% (inactive); to `O=C(Nc1ccc(OC(F)(F)F)cc1)c1cc2c(=O)n3ccccc3nc2s1`, 0.583% (inactive); to `CCOC(=O)c1cc(-c2ccc(OC)c(S(=O)(=O)Nc3ccc(OC)cc3OC)c2)on1`, 1.19% (inactive). To `Cc1cccc(-n2ncc(C(=O)N3CCN(c4ccc(Cl)cc4)CC3)c2C2CCN(C(=O)OC(C)(C)C)CC2)c1` belongs 3.67% (inactive); to `O=C(O)CCC(=O)Nc1ccc(N2CCOCC2)cc1`, 0.0804% (inactive); to `CCCN(CCC)C(=O)C1CCCN(c2ncnc3c2nc2n3CCCCC2)C1` (stereo not drawn), -0.956% (inactive). For the molecule `CCCNC(=O)C(CC)n1nc(CC)n2c(cc3oc(C)cc32)c1=O` (stereo not drawn), the activation was 0.892% (inactive).

As for `CCOC(=O)c1c(S(=O)(=O)N2CCC(C(=O)NCc3ccccc3OC)CC2)c(C)n(C)c1C`, the activation is -0.102% (inactive). To `Cc1ccc2nc(-c3ccc(C)c(NC(=O)Cc4ccccc4)c3)oc2c1` belongs -0.54% (inactive); to `CCCCN1C(=O)c2[nH]nc(-c3ccccc3O)c2C1c1cccc(OCc2ccccc2)c1` (stereo not drawn), 0.132% (inactive).

With `O=C(C1=C(O)C(=O)N(c2ncccn2)C1c1cccs1)c1ccco1` (stereo not drawn), the activation was 1.88% (inactive). `COc1ccccc1NC(=O)CSc1oc(-c2ccco2)nc1S(=O)(=O)c1ccc(Br)cc1`: the activation was -0.526% (inactive).

For `O=C(CCCCCn1c(=O)[nH]c2ccccc2c1=O)NCCc1c[nH]c2ccccc12`, the activation was -0.335% (inactive). With `CCOC(=O)C1CCCN(S(=O)(=O)c2cc(-c3cc(C)no3)ccc2OC)C1` (stereo not drawn), the activation was -0.0318% (inactive). With `Cc1ccc(NC(=O)c2oc3ccc(S(=O)(=O)N4CCCCC4)cc3c2C)cc1Cl`, the activation was 1.26% (inactive). To `COc1cc(/C=C(\C#N)c2nc3ccccc3[nH]2)ccc1O` belongs 33.3% (active); to `CCc1ccccc1NC(=S)Nc1cc(OC)c(NC(=O)C(C)C)cc1OC`, 0.112% (inactive); to `CCOc1ccccc1NC(=O)Cn1c(=O)n(Cc2ccco2)c(=O)c2sc3ccccc3c21`, -0.0246% (inactive). To `O=C(Nc1ccc(O)c(-c2nc3ccccc3o2)c1)c1ccc(-c2cccc(Cl)c2)o1` belongs 0.235% (inactive); to `COc1ccc(CCNC(=O)CCCCn2c(=O)c3ccccc3n(Cc3ccccc3)c2=O)cc1OC`, -0.65% (inactive). In the case of `COc1ccc(NC(=O)CSc2nc3ccccc3n2CC(=O)N2CCCCC2C)cc1` (stereo not drawn), the activation is -0.312% (inactive). Consider `CCCN(CCC)c1nc2c(C)cccn2c(=O)c1/C=C1/SC(=S)N(Cc2ccco2)C1=O`, for which the activation is 12% (inactive). `CCOc1ccc2nc(N3CCC(C(=O)Nc4cc(C)ccc4C)CC3)sc2c1`: the activation is -0.106% (inactive). Take `N#Cc1nc(Nc2cc(F)cc(Cl)c2)nc(NC2CCCC2)n1`: the activation was 1.3% (inactive). In the case of `CCc1ccccc1NC(=O)/C(=C/c1ccccc1)c1ccccc1`, the activation is 56.2% (active).

For the molecule `CCOc1ccc(/C=C(\C#N)c2nc3ccccc3c(=O)[nH]2)cc1OC`, the activation is 2.27% (inactive). Turning to `CN1C(=O)c2cccc3c(N)ccc(c23)C1=O`, the activation is 152% (active). To `N#CN1CCC(NC(=O)c2ccc(F)cc2)CC1` belongs 1.13% (inactive). Regarding `O=S(=O)(c1ccc(Br)cc1)c1nnn2c1nc(NC1CCCCCC1)c1sccc12`, the activation is -0.704% (inactive). As to `COC(=O)C1=C(C)NC2=C(C(=O)c3ccccc32)C1c1ccc(-c2ccc(C(=O)O)cc2)o1` (stereo not drawn), the activation is 46.3% (active).

As for `CCN(c1ccc(Cl)cc1)S(=O)(=O)c1nnc(NC(=O)c2ccco2)s1`, the activation was -0.115% (inactive). Turning to `Cc1ccccc1C(=O)Nc1sc2c(c1C(=O)N1CCC(C)CC1)CCCC2`, the activation was -0.34% (inactive). To `CCOc1cc(/C=C(\C#N)c2nc(-c3cccs3)c(NC(C)=O)s2)ccc1O` belongs 37.3% (active). To `CCOC(=O)C1CCN(c2nc3c(S(=O)(=O)c4ccc(CC)cc4)nnn3c3ccc(Cl)cc23)CC1` belongs 0.759% (inactive); to `COc1cccc(C(=O)NC2CCN(C#N)CC2)c1`, 0.979% (inactive); to `COc1cccc(N2CCN(C(=O)CCCCCn3c(=O)[nH]c4ccccc4c3=O)CC2)c1`, -0.437% (inactive).

`CC1=CC2=NC(=O)/C(=C/c3coc4ccccc4c3=O)C(=N)N2O1`: the activation is 111% (active). To `CCN(CC)CCNC(=O)Cn1ncc2c3ccccc3n(Cc3ccccc3C)c2c1=O` belongs 1.76% (inactive); to `Cc1ccc(S(=O)(=O)N2CCc3cc(C(=O)Nc4ccc(Cl)cc4C)ccc32)cc1`, 0.483% (inactive); to `CCOC(=O)c1[nH]c2ccc(C)cc2c1N=C(C)N(C)C`, 32.1% (active). To `Cn1ccc2cc(S(=O)(=O)N3CCCC(C(=O)NCc4ccccc4F)C3)ccc21` (stereo not drawn) belongs -0.718% (inactive). Turning to `Cc1ccc(Cl)cc1N1CCN(C(=O)c2cn(C)c3ccc(S(=O)(=O)N(C)C4CCCCC4)cc3c2=O)CC1`, the activation was -1.19% (inactive). In the case of `Cc1noc(C)c1-c1ccc2ncnc(NCc3ccc(F)c(F)c3)c2c1`, the activation was 21.5% (inactive). Turning to `Cc1nn(C)cc1N1C(=O)c2cccc3c(N)ccc(c23)C1=O`, the activation is 172% (active). For `COc1cc(C(=S)NCc2ccccc2)cc(Br)c1O`, the activation is -0.891% (inactive).

Regarding `CCOc1cccc2c1N[C@@H](c1ccc(C(=O)O)cc1)[C@H]1CC=C[C@@H]21`, the activation was 0.0412% (inactive). To `COc1ccc(-c2nc(Cn3c(=O)cc(C)c4c(C)nn(-c5ccccc5)c43)c(C)o2)cc1OC` belongs -0.897% (inactive). For the molecule `COc1cc2ccccc2cc1C(=O)Nc1cccc(-c2nc3ccccc3o2)c1`, the activation was 0.963% (inactive). `COc1ccc(CNC(=O)Cn2nnc(-c3ccccc3F)n2)cc1`: the activation is -0.359% (inactive).

Consider `COc1ccc(CNC(=O)CCc2c(C)nn(-c3ccc(N4CCCC4)nn3)c2C)cc1`, for which the activation was 0.0444% (inactive). With `Cc1cccc(C(=O)NCc2nnc(SC(C)C(=O)Nc3nnc(C)s3)n2C)c1` (stereo not drawn), the activation is -0.0214% (inactive). To `CCCCCCc1cc2cc(-c3nnc(-c4ccccc4)o3)c(=O)oc2cc1O` belongs 185% (active); to `O=C(CCSCc1cccc(F)c1)NCc1ccccc1`, -0.592% (inactive); to `CC1(C(=O)NCCc2c[nH]c3ccccc23)C=CC2(CCCCC2)N1C(=O)c1ccccc1` (stereo not drawn), 0.212% (inactive). For the molecule `Cc1ccccc1Cn1nc(C)c(NC(=O)c2cc(-c3ccc(F)cc3)on2)c1C`, the activation is -0.526% (inactive). To `Cc1ccccc1C(=O)NCc1nc(-c2ccc(Cl)cc2)no1` belongs -0.152% (inactive); to `COc1cccc(-c2nnc3n(CCc4ccccc4)c(=O)c4ccccc4n23)c1O`, 0.407% (inactive); to `COc1cc(C(=O)NCCS(=O)(=O)N2CCN(c3ccccc3)CC2)cc(OC)c1OC`, 0.101% (inactive).

Take `CCN1/C(=C\c2ccc3ccccc3[n+]2CC)Sc2cc(C)ccc21`: the activation is 34.6% (active). To `CCN(CC)c1ccc2oc(=O)c(C)nc2c1` belongs 100% (active); to `CCc1ccc(S(=O)(=O)n2ccnc2)cc1`, 0.631% (inactive). For the molecule `CCOc1cc(C2C(C(=O)OC)=C(C)NC3=C2C(=O)c2ccccc23)ccc1O` (stereo not drawn), the activation is 0.256% (inactive). Consider `CN(c1ccccc1)c1ccc(/C=c2\s/c(=C(/C#N)C(=O)C(C)(C)C)n(Cc3ccco3)c2=O)cc1`, for which the activation was 40.8% (active). For the molecule `CN1CCOc2cc(S(=O)(=O)N3CCN(S(=O)(=O)c4c(F)cccc4F)CC3)cnc21`, the activation is -0.448% (inactive). To `Nc1c(C(=O)c2cccs2)sc2nsc(SCCN3CCCCC3)c12` belongs 99.5% (active); to `CCc1nnc(NC(=O)[C@@H](NC(=O)c2cccc(C)c2)C(C)C)s1`, 47.4% (active); to `O=C(NCc1ccc(Cl)cc1)c1ccc2c(c1)nnn2C1CCCC1`, -0.129% (inactive). To `CC(C)CNc1ncnc2c1nnn2C` belongs -0.593% (inactive). To `CCOc1cc(/C=C(/C#N)c2ccc(Cl)cc2)cc(Cl)c1OCC(=O)O` belongs -0.184% (inactive); to `CN(C)c1ccc(C(=O)NCC(=O)OC(C(=O)Nc2cc(C(F)(F)F)ccc2Cl)c2ccccc2)cc1` (stereo not drawn), 0.138% (inactive).

On to `O=C1CC(c2nnc(Cc3ccc(Cl)cc3)o2)CN1c1ccccc1` (stereo not drawn), for which the activation was -0.928% (inactive). As to `COc1ccc(CCNC(=O)Cn2c(=O)n(-c3ccccc3)c(=O)c3c(C)c(C)sc32)cc1OC`, the activation was -1.42% (inactive). Consider `COc1cc(Br)cc2cc(S(=O)(=O)c3ccccc3)c(=O)oc12`, for which the activation is 0.456% (inactive). Regarding `O=C(Cn1nc(Cc2cccnc2)c2ccccc2c1=O)N1CCN(c2ccccc2F)CC1`, the activation is -1.92% (inactive). To `O=C(CSc1nc(C2CC2)nc2ccccc12)Nc1ccc2c(c1)OCCO2` belongs -1.49% (inactive).

For the molecule `CCc1ccc2oc(-c3ccc(C)c(NC(=O)/C=C/c4ccco4)c3)nc2c1`, the activation is -0.323% (inactive).

Regarding `N#Cc1nc(Nc2cccc(Cl)c2)nc(NC2CCCC2)n1`, the activation is -2.51% (inactive). Turning to `COc1ccccc1C(=O)Nc1c(C(=O)N(C)Cc2ccccc2)sc2nc(C)c(Cl)c(C)c12`, the activation is -1.19% (inactive). For `COc1ccc(Cn2c(=O)c3oc4ccccc4c3n(CC(=O)Nc3ccc(F)cc3F)c2=O)cc1`, the activation was 1.15% (inactive). To `CCOc1cccc(CC(=O)N2CCc3c([nH]c4ccccc34)C2c2ccc(OC)cc2)c1OCC` (stereo not drawn) belongs 0.0175% (inactive); to `CCc1ccccc1NC(=O)c1sc2nc3c(cc2c1N)CN(Cc1ccccc1)CC3`, 0.215% (inactive). Take `Cc1ccc(CNC(=O)c2ccccc2CCc2ccccc2)cc1`: the activation was 0.513% (inactive).

The values are drawn from PubChem BioAssay AID493084 (National Center for Advancing Translational Sciences (NCATS), 2011).
